Assay results as given in PubChem BioAssay (Tox21).
Inconclusive results are not listed. The source made the active and inactive calls. Unless noted, calls come from the whole dose curve.

tested on: not listed separately; experiment: qHTS assay to identify small molecule agonists of the TGF-beta/Smad signaling pathway (AID 1346859; active = well fitted activation curve with a large enough effect in the signal ratio in the repeat runs, not every such curve was filed as active; the % refers to the signal ratio); conditions: SBE-bla HEK293T, TGF-beta/Smad beta-lactamase reporter, 5 h; series mostly up to 76.8 µM; activation: at the top concentration
How it was run: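 Fluorescence (ex 405 nm; em 460 and 530 nm) was read 2 h after LiveBLAzer FRET substrate at RT. The preceding compound treatment of overnight-plated SBE-bla HEK293T cells lasted 5 h at 37 C.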
% is set by controls: 0 for no effect and ±100 for the full control effect.

Row | SMILES | activation
1 | COc1cc(CNC(=O)CCCC/C=C/C(C)C)ccc1O | 0.634% (inactive)
2 | C[C@H]1C[C@H]2[C@@H]3CCC4=CC(=O)C=C[C@]4(C)[C@@]3(F)[C@@H](O)C[C@]2(C)[C@@]1(O)C(=O)COP(=O)(O)O | -0.611% (inactive)
3 | CC(C)CCCCCOC(=O)CS | -4.87% (inactive)
4 | O=c1[nH][nH]c2ccccc12 | -0.181% (inactive)
5 | C=C(C)C(=O)OCCCCCCCCCCOC(=O)C(=C)C | 0.156% (inactive)
6 | Cc1ccc(S(=O)(=O)NC(=O)NC2CCCC2)cc1 | 0.578% [at 35.3 µM] (inactive)
7 | O=C(N[C@@H](Cc1ccccc1)[C@@H](O)C(=O)N1C[C@@H](O)[C@@H](O)C1)c1cc2cc(Cl)ccc2[nH]1 | -11% (inactive)
8 | CCCCCCCCOCCCN | 3.21% (inactive)
9 | CC(C)Oc1ccccc1O | -2.49% (inactive)
10 | CCCc1ccc(OC)cc1 | 0.129% (inactive)
11 | CCOc1cc(OCC)c(C(C)=O)cc1OCC | -14.3% (inactive)
12 | Cc1cc(C)c(C)c(O)c1 | 0.0655% (inactive)
13 | FC(F)(Cl)C(F)(Cl)Cl | -0.0976% (inactive)
14 | C=CCCC | -4.65% (inactive)
15 | CCC(C)C1N=C(C)C(C)S1 (stereo not drawn) | -1.78% (inactive)
16 | Clc1ccccc1-c1nc(-c2ccncc2)no1 | -0.0156% [at 35.3 µM] (inactive)
17 | CC(C)CC(C)(C)C | -0.578% (inactive)
18 | C=Cc1ccc(C=C)cc1 | -2.69% (inactive)
19 | C(/C=C/C=C/Nc1ccccc1)=Nc1ccccc1 | 0.189% (inactive)
20 | O=C(Nc1ccc2c(c1)Cc1ccccc1-2)C(F)(F)F | 0.702% (inactive)
21 | O=C(OCCN1CCOCC1)c1cccnc1Nc1cccc(C(F)(F)F)c1 | -5.97% [at 35.3 µM] (inactive)
22 | CC[C@H](NC(C)C)[C@H](O)c1ccc(O)c2[nH]c(=O)ccc12 | 2.76% [at 35.3 µM] (inactive)
23 | CC(=O)S[C@H](C(=O)N[C@H]1Cc2ccccc2[C@H]2CCC[C@@H](C(=O)O)N2C1=O)C(C)C | 0.145% (inactive)
24 | CCCCCCOC(=O)c1ccccc1 | 2.27% (inactive)
25 | O=C1c2ccccc2C(=O)c2c1ccc(O)c2O | -3.16% [at 35.3 µM] (inactive)

target: Thyrotropin-releasing hormone receptor (Homo sapiens) (UniProt P34981); experiment: qHTS assay to identify small molecule antagonists of the thyrotropin-releasing hormone receptor (TRHR) signaling pathway (AID 1346877; active = well fitted inhibition curve with a large enough effect in the repeat runs, not every such curve was filed as active); conditions: TRHR-HEK293, TRH-induced calcium fluorescence, antagonist mode; series mostly up to 51.3 µM; activity, negative = inhibition: at the top concentration
How it was run: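 Antagonism is measured as suppression of the calcium response to 1 nM TRH in TRHR-HEK293 cells that have been dye-loaded for 2 h at 37 °C after overnight plating. Each compound is tested at 15 concentrations in triplicate.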

Thyrotropin-releasing hormone receptor (Homo sapiens), sequence (P34981 whole entry, looked up): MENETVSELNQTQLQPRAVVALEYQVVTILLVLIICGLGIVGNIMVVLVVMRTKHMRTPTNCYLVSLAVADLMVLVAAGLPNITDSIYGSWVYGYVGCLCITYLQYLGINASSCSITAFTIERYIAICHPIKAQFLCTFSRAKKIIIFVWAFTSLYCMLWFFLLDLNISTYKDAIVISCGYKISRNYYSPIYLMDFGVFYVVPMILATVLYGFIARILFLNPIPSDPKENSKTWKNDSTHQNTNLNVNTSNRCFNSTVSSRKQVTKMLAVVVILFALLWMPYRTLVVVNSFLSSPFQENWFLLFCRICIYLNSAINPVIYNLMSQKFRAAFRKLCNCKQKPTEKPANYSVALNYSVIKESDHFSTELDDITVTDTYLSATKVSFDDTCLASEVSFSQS

Row | SMILES | activity, negative = inhibition
26 | COc1cc(CNC(=O)CCCC/C=C/C(C)C)ccc1O | 11.2% (inactive)
27 | O=C(Nc1ccccc1)c1cc([N+](=O)[O-])ccc1Cl | -2.26% (inactive)
28 | C[C@H]1C[C@H]2[C@@H]3CCC4=CC(=O)C=C[C@]4(C)[C@@]3(F)[C@@H](O)C[C@]2(C)[C@@]1(O)C(=O)COP(=O)(O)O | -0.778% (inactive)
29 | CC(C)CCCCCOC(=O)CS | -0.229% (inactive)
30 | O=c1[nH][nH]c2ccccc12 | -1.08% (inactive)
31 | C=C(C)C(=O)OCCCCCCCCCCOC(=O)C(=C)C | -1.93% (inactive)
32 | Cc1ccc(S(=O)(=O)NC(=O)NC2CCCC2)cc1 | 5.1% [at 23.6 µM] (inactive)
33 | O=C(N[C@@H](Cc1ccccc1)[C@@H](O)C(=O)N1C[C@@H](O)[C@@H](O)C1)c1cc2cc(Cl)ccc2[nH]1 | 5.4% (inactive)
34 | CCCCCCCCOCCCN | 0.133% (inactive)
35 | CC(C)Oc1ccccc1O | -6.73% (inactive)
36 | CCCc1ccc(OC)cc1 | -1.99% (inactive)
37 | CCOc1cc(OCC)c(C(C)=O)cc1OCC | -6.82% (inactive)
38 | Cc1cc(C)c(C)c(O)c1 | 5.45% (inactive)
39 | FC(F)(Cl)C(F)(Cl)Cl | -0.911% (inactive)
40 | CCc1ccc2c(c1)C(=O)c1ccccc1C2=O | 0.548% (inactive)
41 | Cc1c(-c2cccnc2)c2ccccc2n1CCCCC(=O)O | -2.63% (inactive)
42 | C=CCCC | 21.3% (inactive)

Row | SMILES | activity, negative = inhibition
43 | CCC(C)C1N=C(C)C(C)S1 (stereo not drawn) | 6.07% (inactive)
44 | CCCCCCC/C=C/C=O | 3.54% (inactive)
45 | Clc1ccccc1-c1nc(-c2ccncc2)no1 | 1.66% [at 23.6 µM] (inactive)
46 | C=CC(=O)NC(C)(C)C | 0.026% (inactive)
47 | CC(C)CC(C)(C)C | -0.372% (inactive)
48 | COc1ccc(/C=C/c2cc(OC)cc(=O)o2)cc1 | -0.507% [at 23.6 µM] (inactive)
49 | C=Cc1ccc(C=C)cc1 | 0.495% (inactive)
50 | C(/C=C/C=C/Nc1ccccc1)=Nc1ccccc1 | 2.12% (inactive)
51 | O=C(Nc1ccc2c(c1)Cc1ccccc1-2)C(F)(F)F | 2.14% (inactive)
52 | O=C(OCCN1CCOCC1)c1cccnc1Nc1cccc(C(F)(F)F)c1 | -5.25% [at 23.6 µM] (inactive)
53 | CC[C@H](NC(C)C)[C@H](O)c1ccc(O)c2[nH]c(=O)ccc12 | 1.44% [at 23.6 µM] (inactive)
54 | C1=COCCC1 | -0.369% (inactive)
55 | Clc1cc(Cl)c2c(c1)N=C1CCCCCN1C2 | 0.637% [at 23.6 µM] (inactive)
56 | COc1ccc(C(=O)c2ccc(C)cc2)c(O)c1 | -10.7% (inactive)
57 | CC(=O)S[C@H](C(=O)N[C@H]1Cc2ccccc2[C@H]2CCC[C@@H](C(=O)O)N2C1=O)C(C)C | -0.701% (inactive)
58 | CCCCCCOC(=O)c1ccccc1 | 0.161% (inactive)
59 | O=S(=O)(O)c1cc(Cl)c(Cl)cc1Cl | -0.847% (inactive)

target: Thyrotropin-releasing hormone receptor (Homo sapiens) (UniProt P34981); experiment: qHTS assay to identify small molecule agonists of the thyrotropin-releasing hormone receptor (TRHR) signaling pathway (AID 1346891); conditions: TRHR-HEK293 calcium fluorescence, agonist mode; series mostly up to 57.6 µM; activation: at the top concentration
How it was run: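 Agonist-mode intracellular calcium readout: kinetic fluorescence over 3 min at 1 s intervals after compound addition to TRHR-HEK293 cells (18 h seeded, 2 h dye-loaded at 37 C). Fifteen concentrations, triplicates.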

Row | SMILES | activation
60 | COc1cc(CNC(=O)CCCC/C=C/C(C)C)ccc1O | 0.0683% (inactive)
61 | O=C(Nc1ccccc1)c1cc([N+](=O)[O-])ccc1Cl | -0.318% (inactive)
62 | C[C@H]1C[C@H]2[C@@H]3CCC4=CC(=O)C=C[C@]4(C)[C@@]3(F)[C@@H](O)C[C@]2(C)[C@@]1(O)C(=O)COP(=O)(O)O | -0.434% (inactive)
63 | CC(C)CCCCCOC(=O)CS | 0.0612% (inactive)
64 | O=c1[nH][nH]c2ccccc12 | 0.0744% (inactive)
65 | C=C(C)C(=O)OCCCCCCCCCCOC(=O)C(=C)C | -0.0694% (inactive)
66 | Cc1ccc(S(=O)(=O)NC(=O)NC2CCCC2)cc1 | -0.34% [at 26.5 µM] (inactive)
67 | O=C(N[C@@H](Cc1ccccc1)[C@@H](O)C(=O)N1C[C@@H](O)[C@@H](O)C1)c1cc2cc(Cl)ccc2[nH]1 | -1.1% (inactive)
68 | CCCCCCCCOCCCN | 0.113% (inactive)
69 | CC(C)Oc1ccccc1O | -0.594% (inactive)
70 | CCCc1ccc(OC)cc1 | -0.0293% (inactive)
71 | CCOc1cc(OCC)c(C(C)=O)cc1OCC | 0.0846% (inactive)
72 | Cc1cc(C)c(C)c(O)c1 | -0.315% (inactive)
73 | FC(F)(Cl)C(F)(Cl)Cl | 0.196% (inactive)
74 | CCc1ccc2c(c1)C(=O)c1ccccc1C2=O | -0.115% (inactive)
75 | Cc1c(-c2cccnc2)c2ccccc2n1CCCCC(=O)O | 0.956% (inactive)
76 | C=CCCC | 0.576% (inactive)

Row | SMILES | activation
77 | CCC(C)C1N=C(C)C(C)S1 (stereo not drawn) | 0.0138% (inactive)
78 | CCCCCCC/C=C/C=O | -0.208% (inactive)
79 | Clc1ccccc1-c1nc(-c2ccncc2)no1 | -0.496% [at 26.5 µM] (inactive)
80 | C=CC(=O)NC(C)(C)C | 0.0592% (inactive)
81 | CC(C)CC(C)(C)C | -0.0226% (inactive)
82 | COc1ccc(/C=C/c2cc(OC)cc(=O)o2)cc1 | -0.431% [at 26.5 µM] (inactive)
83 | C=Cc1ccc(C=C)cc1 | -0.382% (inactive)
84 | C(/C=C/C=C/Nc1ccccc1)=Nc1ccccc1 | 0.0265% (inactive)
85 | O=C(Nc1ccc2c(c1)Cc1ccccc1-2)C(F)(F)F | 0.238% (inactive)
86 | O=C(OCCN1CCOCC1)c1cccnc1Nc1cccc(C(F)(F)F)c1 | 0.0429% [at 26.5 µM] (inactive)
87 | CC[C@H](NC(C)C)[C@H](O)c1ccc(O)c2[nH]c(=O)ccc12 | 5.18% [at 26.5 µM] (inactive)
88 | C1=COCCC1 | -0.122% (inactive)
89 | Clc1cc(Cl)c2c(c1)N=C1CCCCCN1C2 | -0.218% [at 26.5 µM] (inactive)
90 | COc1ccc(C(=O)c2ccc(C)cc2)c(O)c1 | 0.339% (inactive)
91 | CC(=O)S[C@H](C(=O)N[C@H]1Cc2ccccc2[C@H]2CCC[C@@H](C(=O)O)N2C1=O)C(C)C | 6.24% (inactive)
92 | CCCCCCOC(=O)c1ccccc1 | 0.0382% (inactive)
93 | O=S(=O)(O)c1cc(Cl)c(Cl)cc1Cl | 2.58% (inactive)
